Inconclusive results are not listed. Active and inactive are the calls of the source. How the source made its calls, unless noted: active means hit-call score of the fitted dose curve at least 0.9, where 1 is the maximum; inconclusive means response in the unintended direction; inactive means score below 0.9.
Experiments:
[1] = molecular target: Retinoic acid receptor alpha (Homo sapiens) (UniProt P10276); experiment: ATG_DR5_RAR_CIS: Attagene CIS-FACTORIAL HepG2 Assay for human Retinoic Acid Receptor Alpha (RARE), DR5 submotif (AID 2282934; active means hit-call score of the fitted dose curve at least 0.9, where 1 is the maximum; inactive means score below 0.9); settings: HepG2 Attagene cis-factorial RARE DR5 reporter, mRNA; actives raise or lower the signal
Retinoic acid receptor alpha (Homo sapiens), sequence (P10276 whole entry, looked up): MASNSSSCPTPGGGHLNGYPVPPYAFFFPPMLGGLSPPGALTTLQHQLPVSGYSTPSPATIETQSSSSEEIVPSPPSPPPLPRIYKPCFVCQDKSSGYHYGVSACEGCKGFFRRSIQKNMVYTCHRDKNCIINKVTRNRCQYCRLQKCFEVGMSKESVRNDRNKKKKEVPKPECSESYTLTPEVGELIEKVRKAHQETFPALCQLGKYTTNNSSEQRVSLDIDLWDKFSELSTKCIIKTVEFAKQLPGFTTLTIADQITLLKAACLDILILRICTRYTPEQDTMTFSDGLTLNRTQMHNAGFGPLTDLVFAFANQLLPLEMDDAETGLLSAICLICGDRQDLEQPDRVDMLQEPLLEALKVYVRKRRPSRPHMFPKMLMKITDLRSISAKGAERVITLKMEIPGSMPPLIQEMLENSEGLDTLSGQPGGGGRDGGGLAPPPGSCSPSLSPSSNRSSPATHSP
Procedure, shortened: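 HepG2, transient cis-reporter transfection, 24 h exposure. mRNA readout: RT-PCR, FAM label, HpaI cut, capillary electrophoresis. DMSO baseline, gain/loss fitting.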

[2] = molecular target: Nuclear receptor subfamily 1 group I member 3 (Homo sapiens) (UniProt Q14994); experiment: ATG_CAR_TRANS: Attagene TRANS-FACTORIAL HepG2 Assay for human Constitutive Androstane Receptor (CAR) (AID 2282969); settings: HepG2 Attagene TRANS-FACTORIAL CAR reporter;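 further: activators raise reporter mRNA above DMSO so AC50 marks induction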
Nuclear receptor subfamily 1 group I member 3 (Homo sapiens), sequence (Q14994 whole entry, looked up, the tested form may be a part): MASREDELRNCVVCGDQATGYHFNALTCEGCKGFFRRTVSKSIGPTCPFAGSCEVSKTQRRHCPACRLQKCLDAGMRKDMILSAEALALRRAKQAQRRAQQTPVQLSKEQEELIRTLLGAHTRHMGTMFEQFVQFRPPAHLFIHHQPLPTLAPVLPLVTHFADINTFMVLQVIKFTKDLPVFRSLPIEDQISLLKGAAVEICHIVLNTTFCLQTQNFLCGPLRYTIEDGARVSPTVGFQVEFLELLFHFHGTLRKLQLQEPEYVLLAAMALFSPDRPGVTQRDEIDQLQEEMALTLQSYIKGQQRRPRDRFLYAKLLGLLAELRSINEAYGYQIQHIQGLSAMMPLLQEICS
Procedure, shortened: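 Signal is reporter mRNA induction relative to DMSO, measured 24 h after dosing by RT-PCR with fluorescent primer extension and capillary electrophoresis. Human HepG2 liver cells carried transiently transfected chimeric NR-Gal4/GAL4-UAS reporter constructs.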

[3] = ATG_M_19_TRANS: Attagene TRANS-FACTORIAL HepG2 Assay for M19 Transcription Factor (Internal Marker) (AID 2282974); settings: HepG2 Attagene TRANS-FACTORIAL M19 internal marker reporter
Procedure, shortened: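 Cells: human HepG2, transiently transfected with multiplexed reporter transcription units. Exposure: 24 h. Detection: RT-PCR of reporter mRNA with capillary electrophoresis. Analysis: gain-of-signal vs DMSO.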

[4] = molecular target: Oxysterols receptor LXR-alpha (Homo sapiens) (UniProt Q13133); experiment: ATG_LXRa_TRANS: Attagene TRANS-FACTORIAL HepG2 Assay for human Liver X Receptor alpha (LXRa) (AID 2282980); settings: HepG2 Attagene TRANS reporter, LXRa transactivation
Procedure, shortened: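 HepG2 cells were transiently transfected with multiplexed reporter units driven by chimeric LXRa–GAL4 fusion proteins, then dosed for 24 h. Reporter mRNA was quantified by RT-PCR, fluorescent labelling and capillary electrophoresis; gain of signal fitted against DMSO baseline.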

[5] = molecular target: Oxysterols receptor LXR-beta (Homo sapiens) (UniProt P55055); experiment: ATG_LXRb_TRANS: Attagene TRANS-FACTORIAL HepG2 Assay for human Liver X Receptor beta (LXRb) (AID 2282981); settings: HepG2 Attagene TRANS GAL4-LXRb reporter, mRNA
Oxysterols receptor LXR-beta (Homo sapiens), sequence (P55055 whole entry, looked up, the tested form may be a part): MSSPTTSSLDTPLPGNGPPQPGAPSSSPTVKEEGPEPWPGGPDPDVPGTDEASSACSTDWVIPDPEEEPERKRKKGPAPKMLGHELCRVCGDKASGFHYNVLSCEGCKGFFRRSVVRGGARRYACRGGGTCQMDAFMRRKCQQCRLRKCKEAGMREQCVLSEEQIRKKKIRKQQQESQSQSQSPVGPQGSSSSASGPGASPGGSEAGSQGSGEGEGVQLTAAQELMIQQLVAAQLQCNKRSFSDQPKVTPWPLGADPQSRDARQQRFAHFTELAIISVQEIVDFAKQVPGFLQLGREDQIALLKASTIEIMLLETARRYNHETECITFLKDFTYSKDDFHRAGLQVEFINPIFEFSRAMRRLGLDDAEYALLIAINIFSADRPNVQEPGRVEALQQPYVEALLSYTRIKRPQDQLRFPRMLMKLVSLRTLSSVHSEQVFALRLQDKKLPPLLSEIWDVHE
Procedure, shortened: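 After 24 h chemical treatment of transfected HepG2 cells carrying exogenous NR-Gal4 chimeras, reporter mRNA was quantified by fluorescent RT-PCR and capillary electrophoresis; activity taken as increase over DMSO controls.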

[6] = molecular target: Hepatocyte nuclear factor 4-alpha (Homo sapiens) (UniProt P41235); experiment: ATG_HNF4a_TRANS: Attagene TRANS-FACTORIAL HepG2 Assay for human Hepatocyte Nuclear Factor 4 alpha (HNF4a) (AID 2282982); settings: HepG2 HNF4a transactivation reporter, mRNA readout
Hepatocyte nuclear factor 4-alpha (Homo sapiens), sequence (P41235 whole entry, looked up, the tested form may be a part): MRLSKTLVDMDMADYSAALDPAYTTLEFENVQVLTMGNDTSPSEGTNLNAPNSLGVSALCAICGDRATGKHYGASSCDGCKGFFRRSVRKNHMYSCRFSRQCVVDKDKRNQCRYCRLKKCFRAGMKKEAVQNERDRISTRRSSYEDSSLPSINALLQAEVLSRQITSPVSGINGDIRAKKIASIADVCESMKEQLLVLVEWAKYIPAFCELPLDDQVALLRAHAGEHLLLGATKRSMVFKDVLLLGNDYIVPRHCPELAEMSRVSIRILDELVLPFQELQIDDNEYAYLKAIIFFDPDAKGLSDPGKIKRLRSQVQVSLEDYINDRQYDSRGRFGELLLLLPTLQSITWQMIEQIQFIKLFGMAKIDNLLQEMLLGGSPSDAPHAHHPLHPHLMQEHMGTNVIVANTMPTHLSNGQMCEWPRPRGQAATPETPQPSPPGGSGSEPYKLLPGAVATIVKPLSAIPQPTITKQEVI
Procedure, shortened: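 Activity of an exogenous HNF4a–Gal4 fusion scored as induced GAL4-UAS reporter transcripts after 24 h chemical exposure of transfected human HepG2 cells. Read-out via RT-PCR with 6-FAM labelling and capillary electrophoresis; rise over DMSO baseline.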

[7] = molecular target: human Peroxisome Proliferator-activated Receptor delta (PPARd), PPARD (gene 5467) (UniProt Q03181); experiment: ATG_PPARd_TRANS: Attagene TRANS-FACTORIAL HepG2 Assay for human Peroxisome Proliferator-activated Receptor delta (PPARd) (AID 2283002)
human Peroxisome Proliferator-activated Receptor delta (PPARd), PPARD (gene 5467), sequence (Q03181 whole entry, looked up): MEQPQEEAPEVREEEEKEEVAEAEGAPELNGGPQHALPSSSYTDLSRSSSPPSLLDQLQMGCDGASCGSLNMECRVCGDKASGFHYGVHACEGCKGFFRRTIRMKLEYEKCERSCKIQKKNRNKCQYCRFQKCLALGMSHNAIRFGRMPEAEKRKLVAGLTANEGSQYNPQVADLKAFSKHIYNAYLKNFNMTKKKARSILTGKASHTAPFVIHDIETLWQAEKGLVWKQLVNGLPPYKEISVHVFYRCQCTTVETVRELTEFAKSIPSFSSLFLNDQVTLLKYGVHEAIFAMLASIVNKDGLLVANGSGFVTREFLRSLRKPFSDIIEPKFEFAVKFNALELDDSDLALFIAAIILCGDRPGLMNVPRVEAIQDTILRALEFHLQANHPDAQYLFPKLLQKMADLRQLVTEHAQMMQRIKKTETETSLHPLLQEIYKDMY
Procedure, shortened: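 Cell-based TRANS reporter: HepG2, transient MRTU transfection, 24 h exposure. Readout = reporter mRNA (RT-PCR/CE, 6-FAM). Gain-of-signal fit vs DMSO control.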

[8] = molecular target: human RAR-related Orphan Receptor beta (RORb), RORB (gene 6096) (UniProt Q92753); experiment: ATG_RORb_TRANS: Attagene TRANS-FACTORIAL HepG2 Assay for human RAR-related Orphan Receptor beta (RORb) (AID 2283010)
Procedure, shortened: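 Read-out is reporter mRNA induction, quantified by RT-PCR with fluorescent capillary electrophoresis, 24 h post-dose in transiently transfected HepG2 expressing exogenous NR-Gal4 chimera. Activity fitted upward versus DMSO.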

[9] = molecular target: human Retinoid X Receptor beta (RXRb), RXRB (gene 6257) (UniProt P28702); experiment: ATG_RXRb_TRANS: Attagene TRANS-FACTORIAL HepG2 Assay for human Retinoid X Receptor beta (RXRb) (AID 2283013)
human Retinoid X Receptor beta (RXRb), RXRB (gene 6257), sequence (P28702 whole entry, looked up, the tested form may be a part): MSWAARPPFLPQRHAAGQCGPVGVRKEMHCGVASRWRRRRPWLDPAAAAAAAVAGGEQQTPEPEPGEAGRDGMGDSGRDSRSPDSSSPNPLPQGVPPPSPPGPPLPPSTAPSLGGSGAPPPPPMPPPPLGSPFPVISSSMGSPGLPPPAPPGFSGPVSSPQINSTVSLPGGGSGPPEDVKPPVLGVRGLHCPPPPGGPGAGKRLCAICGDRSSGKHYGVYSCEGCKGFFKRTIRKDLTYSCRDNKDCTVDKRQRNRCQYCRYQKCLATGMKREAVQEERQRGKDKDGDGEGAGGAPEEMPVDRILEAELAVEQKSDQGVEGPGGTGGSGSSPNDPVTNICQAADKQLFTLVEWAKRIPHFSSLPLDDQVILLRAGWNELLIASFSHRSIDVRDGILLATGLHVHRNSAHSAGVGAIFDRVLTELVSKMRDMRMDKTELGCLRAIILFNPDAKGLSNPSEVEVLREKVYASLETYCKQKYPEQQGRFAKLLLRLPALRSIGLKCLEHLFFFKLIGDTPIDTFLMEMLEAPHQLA
Procedure, shortened: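 Readout is reporter transcript induction after 24 h dosing. It is measured by RT-PCR of total RNA followed by fluorescent capillary electrophoresis. HepG2 liver cells carry transfected multiple reporter units driven by an exogenous RXRb-Gal4 fusion; activity is relative to DMSO.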

[10] = molecular target: human Vitamin D Receptor (VDR), VDR (gene 7421) (UniProt P11473); experiment: ATG_VDR_TRANS: Attagene TRANS-FACTORIAL HepG2 Assay for human Vitamin D Receptor (VDR) (AID 2283022)
human Vitamin D Receptor (VDR), VDR (gene 7421), sequence (P11473 whole entry, looked up, the tested form may be a part): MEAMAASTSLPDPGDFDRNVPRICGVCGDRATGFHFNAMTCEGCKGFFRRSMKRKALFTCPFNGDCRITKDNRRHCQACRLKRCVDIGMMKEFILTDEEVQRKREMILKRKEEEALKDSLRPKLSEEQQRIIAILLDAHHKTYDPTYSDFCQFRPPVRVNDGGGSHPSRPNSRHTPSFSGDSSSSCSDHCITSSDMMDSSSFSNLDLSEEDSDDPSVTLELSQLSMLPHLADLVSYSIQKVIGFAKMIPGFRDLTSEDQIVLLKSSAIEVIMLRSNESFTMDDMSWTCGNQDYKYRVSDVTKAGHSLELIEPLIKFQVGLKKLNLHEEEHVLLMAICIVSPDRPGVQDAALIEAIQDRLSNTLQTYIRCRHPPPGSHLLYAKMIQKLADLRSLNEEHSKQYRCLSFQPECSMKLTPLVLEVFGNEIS
Procedure, shortened: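 HepG2 cells were transiently transfected with multiple GAL4-UAS reporter units, so signal reflects exogenous chimeric receptor-Gal4 activity. After 24 h compound exposure, reporter mRNA was measured by RT-PCR, fluorescent labelling and capillary electrophoresis, fitted for gain of signal versus DMSO.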

[11] = ACEA_ER_AUC_viability: ACEA Biosciences xCELLigence Real-Time Cell Analysis on Estrogen Receptor Agonism for Viability (AID 2283782);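 further: hit means loss of impedance signal meaning reduced cell growth or viability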
Procedure, shortened: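 Viability endpoint: reduced impedance area under the curve relative to DMSO, recorded by real-time electrode sensing over ~80 h of continuous exposure. Duplicate plates of T47D in hormone-depleted medium; eight concentrations, 1:4 dilutions, 100 uM maximum.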

[12] = molecular target: Bile acid receptor (Homo sapiens) (UniProt Q96RI1); experiment: ATG_IR1_CIS: Attagene CIS-FACTORIAL HepG2 Assay for human Nuclear Receptor Subfamily 1 Group H Member 4 (NR1H4), IR1 submotif (AID 2282946; active means hit-call score of the fitted dose curve at least 0.9, where 1 is the maximum; inactive means score below 0.9); settings: IR1 reporter transcription, actives raise or lower the signal
Bile acid receptor (Homo sapiens), sequence (Q96RI1 whole entry, looked up): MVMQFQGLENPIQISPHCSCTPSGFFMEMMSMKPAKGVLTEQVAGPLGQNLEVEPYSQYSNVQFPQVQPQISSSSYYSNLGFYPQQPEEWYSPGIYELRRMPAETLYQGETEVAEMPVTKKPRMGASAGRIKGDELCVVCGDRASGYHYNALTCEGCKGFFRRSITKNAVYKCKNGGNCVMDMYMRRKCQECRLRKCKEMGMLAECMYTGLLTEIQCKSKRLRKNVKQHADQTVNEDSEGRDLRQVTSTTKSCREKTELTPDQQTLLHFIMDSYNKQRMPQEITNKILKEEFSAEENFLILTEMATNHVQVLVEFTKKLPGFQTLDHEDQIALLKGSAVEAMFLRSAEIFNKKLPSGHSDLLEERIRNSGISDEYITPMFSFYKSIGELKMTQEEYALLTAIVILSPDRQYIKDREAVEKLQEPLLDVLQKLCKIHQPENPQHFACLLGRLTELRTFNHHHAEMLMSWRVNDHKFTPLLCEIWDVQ
Procedure, shortened: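 HepG2 cells transiently transfected with multiplexed cis-element reporter units read endogenous transcription factor activity. After 24 h compound exposure, reporter mRNA was quantified by RT-PCR, fluorescent labelling, HpaI digestion and capillary electrophoresis; bidirectional fitting versus DMSO baseline.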

[13] = molecular target: human Thyroid Receptor alpha (THRa1), THRA (gene 7067) (UniProt P10827); experiment: ATG_THRa1_TRANS: Attagene TRANS-FACTORIAL HepG2 Assay for human Thyroid Receptor alpha (THRa1) (AID 2283014)
human Thyroid Receptor alpha (THRa1), THRA (gene 7067), sequence (P10827 whole entry, looked up, the tested form may be a part): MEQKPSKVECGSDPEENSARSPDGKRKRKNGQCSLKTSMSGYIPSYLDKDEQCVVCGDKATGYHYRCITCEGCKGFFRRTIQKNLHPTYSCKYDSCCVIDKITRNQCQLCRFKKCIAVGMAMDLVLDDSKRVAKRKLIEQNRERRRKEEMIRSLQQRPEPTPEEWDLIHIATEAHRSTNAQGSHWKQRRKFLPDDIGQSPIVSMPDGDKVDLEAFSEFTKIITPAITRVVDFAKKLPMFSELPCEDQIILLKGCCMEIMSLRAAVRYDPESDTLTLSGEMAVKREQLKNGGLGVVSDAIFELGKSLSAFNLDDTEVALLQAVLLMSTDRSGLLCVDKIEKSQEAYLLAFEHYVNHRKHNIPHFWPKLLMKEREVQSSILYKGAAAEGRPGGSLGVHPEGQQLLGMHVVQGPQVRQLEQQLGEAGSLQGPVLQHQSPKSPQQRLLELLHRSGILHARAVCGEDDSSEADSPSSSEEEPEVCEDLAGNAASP
Procedure, shortened: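 HepG2 cells transiently transfected with multiplexed GAL4-UAS reporter units for exogenous chimeric THRa1-Gal4; reporter mRNA measured 24 h after dosing by RT-PCR, 6-FAM labelling, HpaI digestion and capillary electrophoresis. Gain-of-signal fitted versus DMSO baseline.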

[14] = TOX21_p53_BLA_p2_viability: Viability Assessment in the Tox21 HCT-116 p53 Agonism Beta-lactamase Assay, Phase 2 (AID 2283591);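 further: compound exposure lasted 16 h at 37 °C; actives lower the ATP signal meaning cytotoxicity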
Procedure, shortened: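 Cytotoxicity readout: CellTiter-Glo ATP luminescence, 30 min at room temperature, after the beta-lactamase read. Cells were HCT116 exposed 16 h at 37C to compounds pin-transferred at 217-fold dilution from DMSO stocks.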

[15] = TOX21_p53_BLA_p4_viability: Viability Assessment in the Tox21 HCT-116 p53 Agonism Beta-lactamase Assay, Phase 4 (AID 2283597);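 further: hits lower the luminescence signal meaning cytotoxicity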
Procedure, shortened: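 Cytotoxicity was inferred from loss of CellTiter-Glo luminescence. HCT116 cells had been dosed with compounds after 5 h plating, incubated 16 h at 37C and 5% CO2, and exposed to the CCF4-AM substrate for 2 h.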

[16] = TOX21_p53_BLA_p5_viability: Viability Assessment in the Tox21 HCT-116 p53 Agonism Beta-lactamase Assay, Phase 5 (AID 2283600)
Procedure, shortened: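 Luciferase-coupled ATP quantitation of cells treated for 16 h (37C, 5% CO2) with test chemicals delivered in DMSO via a 217-fold dilution; 4000 cells/well; reagent incubated 30 min at room temperature before luminescence reading.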

[17] = CCTE_Harrill_HTTr_Apoptosis_MCF7: CCTE's 6-hour Apoptosis Assessment for the High-Throughput Transcriptomics (HTTr) Platform, in MCF-7 cells cultured in DMEM + 10% fetal bovine serum, Harrill Lab (AID 2284011; active means hit-call score of the fitted dose curve at least 0.9, where 1 is the maximum; inactive means score below 0.9)
Procedure, shortened: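 MCF-7 cells in DMEM + 10% fetal bovine serum were exposed to chemicals for 6 hours over an eight-point dilution series. Caspase-3/7 activation was imaged by high content imaging with CellEvent Caspase 3/7 Green; bidirectional fitting used DMSO as baseline.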

[18] = ATG_GAL4_TRANS: Attagene TRANS-FACTORIAL HepG2 Assay for GAL4 (Internal Marker) (AID 2282976); settings: HepG2 Attagene TRANS GAL4 internal marker reporter
Procedure, shortened: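 HepG2 cells transiently transfected with multiplexed GAL4-UAS reporter constructs were dosed for 24 h. Reporter mRNA was measured by RT-PCR, 6-FAM primer extension, HpaI digestion and capillary electrophoresis, and gain of signal was fitted relative to DMSO.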

[19] = TOX21_p53_BLA_p3_viability: Viability Assessment in the Tox21 HCT-116 p53 Agonism Beta-lactamase Assay, Phase 3 (AID 2283593);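 further: cells exposed to compound for 16 h before reading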
Procedure, shortened: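 Cellular ATP was quantified by CellTiter-Glo luminescence, read after 30 min at room temperature. Beforehand, HCT116 cells (4000/well) received compound 5 h post-seeding, 217-fold diluted from DMSO, then incubated 16 h at 37C.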

[20] = molecular target: human Peroxisome Proliferator-activated Receptor alpha (PPARa), PPARA (gene 5465) (UniProt Q07869); experiment: ATG_PPARa_TRANS: Attagene TRANS-FACTORIAL HepG2 Assay for human Peroxisome Proliferator-activated Receptor alpha (PPARa) (AID 2283001)
human Peroxisome Proliferator-activated Receptor alpha (PPARa), PPARA (gene 5465), sequence (Q07869 whole entry, looked up, the tested form may be a part): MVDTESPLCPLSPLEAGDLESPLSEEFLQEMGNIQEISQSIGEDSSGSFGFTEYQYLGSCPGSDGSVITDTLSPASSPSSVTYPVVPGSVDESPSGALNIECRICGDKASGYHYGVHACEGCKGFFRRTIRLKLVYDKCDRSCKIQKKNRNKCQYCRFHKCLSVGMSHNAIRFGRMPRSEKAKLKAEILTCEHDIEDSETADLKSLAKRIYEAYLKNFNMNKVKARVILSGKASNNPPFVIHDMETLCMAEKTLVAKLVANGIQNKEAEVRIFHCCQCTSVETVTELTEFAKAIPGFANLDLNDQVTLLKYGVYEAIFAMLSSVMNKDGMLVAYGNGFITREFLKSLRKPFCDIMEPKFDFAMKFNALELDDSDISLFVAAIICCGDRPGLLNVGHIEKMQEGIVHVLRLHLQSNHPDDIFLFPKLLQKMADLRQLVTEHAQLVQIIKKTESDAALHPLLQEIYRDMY
Procedure, shortened: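 Reporter transcripts quantified by RT-PCR plus capillary electrophoresis after 24 h treatment, fitted upward relative to DMSO. Cells: human HepG2 transiently carrying multiple GAL4-UAS reporter units driven by NR-Gal4 chimeras.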

Measured: AC50

[CH3][Sn]([CH3])([Cl])[Cl]
active: [11] 21.3 µM
inactive: [1] | [2] | [3] | [4] | [5] | [6] | [7] | [8] | [9] | [10]

N#CCCCCC#N
inactive: [12] | [5] | [13] | [14] | [15] | [16] | [17]

CC(C)CCCCCCCOC(=O)c1ccccc1C(=O)OCCCCCCCC(C)C
inactive: [12] | [3] | [18] | [8] | [13] | [11] | [17]

O=C(NCNC(=O)NC1C(=O)NC(=O)N1CO)NC1C(=O)NC(=O)N1CO (stereo not drawn)
active: [9] 39.8 µM | [11] 9.92 µM
inactive: [1] | [12] | [7] | [8] | [13] | [15]

CCC[N+](=O)[O-]
not listed: [1] | [2] | [4] | [9] | [20]
inactive: all other assays above

CC1(C)[C@H](C(=O)O[C@H](C#N)c2cccc(Oc3ccccc3)c2)[C@@H]1C=C(Br)Br
active: [11] 72.7 µM
inactive: [3] | [18] | [8] | [9] | [13] | [14] | [19] | [15] | [16] | [17]

[Cl][Sb]([Cl])[Cl]
active: [11] 87.8 µM
not listed: [3] | [9] | [10] | [12] | [18] | [19] | [20]
inactive: all other assays above

CCOC(=O)C1OC1(C)c1ccccc1 (stereo not drawn)
inactive: [2] | [3] | [4] | [5] | [20] | [8] | [19] | [15] | [16] | [11]

CCN(CC)C(=S)S
inactive: [5] | [7] | [8] | [9] | [13]

CCNCC
inactive: [3] | [18] | [5] | [20] | [13]

O=[N+]([O-])c1ccc(Cl)cc1
inactive: [3] | [5] | [6] | [20] | [10] | [14] | [19] | [15] | [16] | [11] | [17]

BrCBr
inactive: [3] | [18] | [4] | [5] | [6] | [7] | [13] | [14] | [19] | [15]

From PubChem BioAssay (EPA / NIEHS)
